From PubChem BioAssay (NCATS)
Where “and” joins values, the source holds several entries; their conditions need not be identical. Equal values may be shown once. Results filed as inconclusive are left out. Calls of active or inactive are those of the source. Calls follow the shape of the dose curve; as a rule, active = well fitted cell-killing curve with a large enough effect; inconclusive = small, poorly fitted or top-dose-only effect, or effect the other way; inactive = no such curve, though single readings can be large or run the other way.

assay: qHTS of pediatric cancer cell lines to identify multiple opportunities for drug repurposing: Confirmatory screen for MG 63 (6-TG R) cells (AID 1347119); conditions: MG-63 (6-TG resistant) osteosarcoma viability; series mostly up to 45.9 µM; activity change, negative = cytotoxicity: at the top concentration; also: nearly all actives have a fitted effect of over 55% in size
Source text: Drug repurposing or repositioning has been offered as a strategy for drug development in oncology programs. This approach has special potential for childhood cancers and other rare or orphan diseases, where the expected return on new drug development has been a disincentive to pharmaceuticals.
In this project we exploit the poly-pharmacology of drugs to discover new indications via phenotypic screening of a panel of 19 well-characterized cell lines derived from solid tumors seen in children and adolescents. The goal is to identify approved drugs with previously unrecognized anticancer properties that has the potential to reveal new mechanisms and biological processes involved in carcinogenesis or drug resistance. We employed a titration-based paradigm (quantitative high-throughput screening or qHTS), where all compounds were tested at multiple concentrations for their effect on cell viability. Concentration-response curves (CRCs) were derived directly from the primary screen, and both potency and efficacy values were used to identify compounds with robust bioactivity profiles. We screened the NIH Chemical Genomics Center (NCGC) Pharmaceutical Collection (NPC) and Mechanism Interrogation Plate (MIPE) small molecule collections of approved and investigational compounds against these cell lines; and measured metabolically active cells after 48 hours of compound treatment as a proxy for cell viability.
Assay Submitter: Nathalia J. Martinez, National Center for Advancing Translational Sciences, National Institutes of Health, Rockville, MD, USA; email: natalia.martinez@nih.gov
[1] Shen, M et al. Quantitative high-throughput phenotypic screening of pediatric cancer cell lines identifies multiple opportunities for drug repurposing. Oncotarget 2017 Dec 19;9(4):4758-4772. PMID 29435139.
The cells were obtained from University of North Carolina (UNC), Pediatric Preclinical Testing Program (PPT), and Coriell Institute (CI).
qHTS cell viability assay:
Cells were assayed in growth media at a density of 500-1,000 cells/well. Five microliters of cells were dispensed into 1,536-well, white, solid-bottom, TC-treated plates (Greiner Bio One) using a multidrop dispenser and incubated at 37 degrees C, 5% CO2, under a humidified atmosphere for 5 hours. Twenty-three nanoliters of compounds and controls (neutral control DMSO or positive control bortezomib at final concentration of 2.3 µM) were subsequently transferred by Kalypsys pintool. For primary screens, the MIPE collection was tested at 11-point dilutions (final concentrations range from 0.78 nM to 46 µM) and the NPC collection at 8-point dilutions (final concentrations range from 0.59 nM to 46 µM). Compounds tested in follow-up screens were assayed at 11-point dilutions. Cells were incubated for 48 hours, followed by addition of 3 µL of CellTiter-Glo (Promega). After a 15 min incubation at room temperature, samples were analyzed for luminescence intensity using a ViewLux High-throughput CCD imager equipped with clear filters.
Potency is read from the fitted curve at half-maximal effect.

| Structure (SMILES) | activity change, negative = cytotoxicity | Potency |
| --- | --- | --- |
| CC1(C)S[C@H]2[C@H](NC(=O)[C@@H](N)c3ccc(O)cc3)C(=O)N2[C@@H]1C(=O)O | 1.87% (inactive) |  |
| Cc1[nH]c(C=C2C(=O)Nc3ccc(S(=O)(=O)Cc4c(Cl)cccc4Cl)cc32)c(C)c1C(=O)N1CCC[C@H]1CN1CCCC1 |  | 32.9 µM (active) |
| CC(=O)O[C@]1(C(C)=O)CC[C@@H]2[C@@H]3C[C@H](C)C4=CC(=O)CC[C@]4(C)[C@H]3CC[C@@]21C | -15.8% (inactive) |  |
| COc1cc2ncnc(Nc3ccc(F)c(Cl)c3)c2cc1OCCCN1CCOCC1 |  | 67.6 µM (active) |
| COc1cc(N2CCC(N3CCN(C)CC3)CC2)ccc1Nc1ncc(Cl)c(Nc2ccccc2S(=O)(=O)C(C)C)n1 |  | 0.827 µM (active) |
| C=C1C(=O)[C@@]23C(CC[C@@H]1[C@H]2O)[C@@]12CO[C@]3(O)[C@@H](O)[C@@H]1C(C)(C)CC[C@@H]2O (stereo partly specified) |  | 10.4 µM (active) |
| CN(C)C1CCN(C(=O)c2ccc(NC(=O)Nc3nc(N4CCOCC4)nc(N4CCOCC4)n3)cc2)CC1 |  | 0.233 µM (active) |
| CC[C@]1(O)C[C@@H]2CN(CCc3c([nH]c4ccccc34)[C@@](C(=O)OC)(c3cc4c(cc3OC)N(C)[C@H]3[C@@](O)(C(=O)OC)[C@H](OC(C)=O)[C@]5(CC)C=CCN6CC[C@]43[C@@H]65)C2)C1 |  | 522 nM (active) and 1.04 µM (active) |
| CC(=O)Oc1cc2c(s1)CCN(C(C(=O)C1CC1)c1ccccc1F)C2 (stereo unspecified) | -1.62% (inactive) |  |
| CO[C@H]1C(=O)[C@]2(C)[C@@H](OC)C[C@H]3OC[C@@]3(OC(C)=O)[C@H]2[C@H](OC(=O)c2ccccc2)[C@]2(O)C[C@H](OC(=O)[C@H](O)[C@@H](NC(=O)OC(C)(C)C)c3ccccc3)C(C)=C1C2(C)C |  | 0.0083 µM (active) |
| Oc1ccc(C2CCN(c3ccnc4ccccc34)CC2)cc1O |  | 2.33 µM (active) |
| COc1cccc(-c2cc(=O)c3ccccc3o2)c1N | 14.1% (inactive) |  |
| O=C1C(Cl)=C(NCCN2CCOCC2)C(=O)c2ncccc21 |  | 1.04 µM (active) |
| CCCCCCCCCCCC1=C(O)C(=O)C=C(O)C1=O | -28.5% (inactive) |  |
| Nc1ncnc2c1ncn2[C@@H]1O[C@@H](CO)[C@H](O)[C@H]1O | -8.29% [at 29.6 µM] (inactive) |  |
| CC1(C)CCC[C@@]2(C)[C@@H]1CC[C@@]1(C)OC(=O)C[C@H]21 | -2.59% (inactive) |  |
| COc1ccc(-c2coc3cc(O)cc(O)c3c2=O)cc1 | -9.33% (inactive) |  |
| CC[C@]1(O)C[C@@H]2CN(CCc3c([nH]c4ccccc34)[C@@](C(=O)OC)(c3cc4c(cc3OC)N(C=O)[C@@H]3C45CCN4CC=C[C@](CC)([C@H]45)[C@@H](OC(C)=O)[C@]3(O)C(=O)OC)C2)C1 (stereo partly specified) | -4.9% (inactive) |  |

| Structure (SMILES) | activity change, negative = cytotoxicity | Potency |
| --- | --- | --- |
| O=C(O)c1ccc(-c2c[nH]c3ncc(-c4ccccc4)cc23)cc1C1CCCC1 | -22.8% (inactive) |  |
| COc1ncc(-c2ccc3nccc(-c4ccnnc4)c3c2)cc1NS(=O)(=O)c1ccc(F)cc1F |  | 0.0037 µM (active) |
| N[C@@]1(C(=O)O)CS(=O)(=O)[C@H]2[C@H](C(=O)O)[C@H]21 |  | 13.1 µM (active) |
| CO[C@H]1C=CC=C(C)C(=O)NC2=CC(=O)C(NCCN(C)C)=C(C[C@@H](C)C[C@H](OC)[C@@H](O)[C@@H](C)C=C(C)[C@@H]1OC(N)=O)C2=O | 32.4% (inactive) |  |
| CC(=NNC(=S)N1CCC1)c1ccccn1 | -9.04% (inactive) |  |
| CC(C)n1nc(-c2ccc3oc(N)nc3c2)c2c(N)ncnc21 |  | 0.0465 µM (active) |
| CCc1ccc(OCc2ccccc2C(=O)Nc2ccc3nc(C)cc(N)c3c2)cc1 |  | 4.14 µM (active) |
| CN[C@@H](C)C(=O)N[C@H]1CN(C(=O)CC(C)C)CC[C@H]2CC[C@@H](C(=O)NC(c3ccccc3)c3ccccc3)N2C1=O | -13.5% (inactive) |  |
| CC1(C)CCC(CN2CCN(c3ccc(C(=O)NS(=O)(=O)c4ccc(NCC5CCOCC5)c([N+](=O)[O-])c4)c(Oc4cnc5[nH]ccc5c4)c3)CC2)=C(c2ccc(Cl)cc2)C1 | -18.5% (inactive) |  |
| CC(C)(C(=O)NCC(F)(F)C(F)(F)F)C(=O)N[C@@H]1C(=O)Nc2ccccc2-c2ccccc21 | -14.1% (inactive) |  |
| OC[C@H]1O[C@@H](n2cnc3c2NC=NC[C@@H]3O)C[C@H]1O | -12.5% (inactive) |  |
| CC1(C)O[C@H]2C[C@@H]3[C@H]4CCC5=CC(=O)C=C[C@]5(C)[C@@]4(F)[C@@H](O)C[C@]3(C)[C@]2(C(=O)CO)O1 | -0.265% (inactive) |  |
| O=c1[nH]cnc2c1ncn2[C@H]1CC[C@@H](CO)O1 | -24.6% (inactive) |  |
| CCOc1ccc(Nc2nc(-c3c(C)nc4ccccn34)cs2)cc1 |  | 0.104 µM (active) |
| COc1ccc(-c2nc(N3CCOCC3)c3sc(CN(C)c4ncc(C(=O)NO)cn4)cc3n2)cn1 |  | 0.928 µM (active) |
| O=C1c2ccccc2-[n+]2ccc3c([nH]c4ccccc43)c21 |  | 3.29 µM (active) |
| O=C(O)CCC1CCC(c2cc(F)ccc2F)(S(=O)(=O)c2ccc(Cl)cc2)CC1 (stereo unspecified) | 16.2% (inactive) |  |
| NC1=N[C@@]2(c3cc(NC(=O)c4ccc(F)cn4)ccc3F)COC[C@@H]2CS1 | -8.69% (inactive) |  |
